Test results as given in PubChem BioAssay (NCI).
The panel holds about 83,000 compounds, 20% with a hit somewhere; the sample as a whole holds those more often.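 48-hour exposure, single concentration, 96-well plates; percent growth endpoint where 0 means no net growth. Active: below 10.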 A number with no mark means an inactive call. Active and inactive are the calls of the source.

Tested on: HL-60(TB) leukemia
Test: NCI-60 one-dose screen, 48 h (100 = growth as untreated, 0 = no growth, -100 = all killed)
Details: 10 µM unless noted

Structure (SMILES) | growth
CCCCn1cnc2c(SCc3ccc([N+](=O)[O-])cc3)nc(N)nc21 | -42.6% (active)
O=C1C=CC(=O)N1c1ccc(Cc2ccc(N3C(=O)C=CC3=O)cc2)cc1 | 9.02% (active)
CC(=O)c1ccc(C)cc1 | 93.4%
CCOC(=O)CC(C)=N | 93.9%
Cc1[nH]nc2c1C(c1cnn(C)c1)C(C#N)=C(N)O2 (stereo not given) | 99.5%
COc1ccc(C(=O)c2cc3c(N)c(C(=O)Nc4ccc(Br)cc4)sc3nc2C)cc1 | 80.2%
COc1ccc(NC(=O)c2sc3nc(C)c(C(O)c4ccccc4)cc3c2N)cc1 (stereo not given) | -51.9% (active)
COc1ccc(-c2cc(-c3ccc(N(C)C)cc3)nc(NC(=O)c3cccnc3)n2)cc1 | 109%
S=C1SCN(Cc2ccccc2)CN1Cc1ccco1 | 32%
Nc1nc(N)c2cc(CNc3ccc(C(=O)NC(CC(=O)O)C(=O)O)cc3)ccc2n1 (stereo not given) | 19.4%
O=C(O)Cc1ccc(O)c(O)c1 | 82.1%
Cc1cc(Cc2cc(C)c(O)c(C)c2)cc(C)c1O | 15.6%
N#C/C(=C\c1ccccn1)c1nc2cc(Cl)ccc2s1 | 52%
COc1cc(/C=N/Nc2ccccc2F)cc(OC)c1OC | 90.1%
O=C(Nc1ccc(Nc2cc(Nc3ccccc3)ncn2)cc1)Nc1cc(C(F)(F)F)ccc1F | 106%
Cc1ccc(/C=C(/C#N)n2nnc3cccc(F)c32)cc1 | -18.2% (active)
C=C(C)[C@@H]1CC[C@]2(CN)CC[C@]3(C)[C@H](CC[C@@H]4[C@@]5(C)CCCNC(C)(C)[C@@H]5CC[C@]43C)[C@@H]12 | -52.8% (active)
Oc1nc(NCc2ccccc2)sc1/C=C1\C=Nc2ncccc21 | 36.4%
CN1CCN(c2nc(NCCNc3ccnc4cc(Cl)ccc34)c3ccccc3n2)CC1 | -63.3% (active)
Cn1ncc(CC(=O)O)c1-n1nnc2cc(Cl)ccc2c1=O | 97.2%

Structure (SMILES) | growth
c1ccc(Cn2cnc3ccc(-c4nc(-c5ccc6c(c5)ncn6C5CCCCC5)cn5ccnc45)cc32)cc1 | -20.8% (active)
Cc1cc(-c2cc(OC(=O)c3ccccc3)ccc2Cl)cc2nnc(Nc3ccc(OCCN4CCCC4)cc3)nc12 | 116%
CCOc1ccccc1-c1cc(-c2cccs2)c(C#N)c(=O)[nH]1 | 78.9%
O=c1c2cc(Br)cc(Br)c2nc(-c2ccc(Cl)cc2)n1/N=C\c1ccccc1F | 82%
O=C1C=C(O)C(=O)C(CC2=C(O)C(=O)C=C(O)C2=O)=C1O | 102%
COc1ccc(-c2onc(N)c2-c2cc(OC)c3c(c2)OCO3)cc1 | -31.4% (active)
O=C(c1ccncc1)N1N=C(c2ccc(Cl)cc2)C[C@H]1c1cn(-c2ccccc2)nc1-c1ccccc1 | 107%
COc1nc(OC)nc(-c2cc(C(=O)c3ccc(Br)cc3)n3cc(C)cc(C)c23)n1 | 99%
Clc1cc(Cl)cc(N2N=C(c3cccc(Nc4ccncc4)c3)CC2c2ccc(Br)cc2)c1 (stereo not given) | 17.3%
CCN1CCN(C(=O)[C@@]2(C)CC[C@]3(C)CC[C@]4(C)C(=CC(=O)[C@@H]5[C@@]6(C)CC[C@H](OC7C[C@@H](O)[C@@H](O)C(C)O7)C(C)(C)[C@@H]6CC[C@]54C)[C@@H]3C2)CC1 (stereo not given in full) | -57.2% (active)
CCC1CN2C(=N1)c1ccccc1-c1cc(Cl)ccc12 (stereo not given) | 2.51% (active)
O=C(Nc1c2ccccc2nc2ccccc12)c1ccccc1CN1C(=O)c2ccccc2C1=O | 38.9%
Cc1ccc2c(c1)CC(O)CC1C(=O)N(CCO)CC(=O)N21 (stereo not given) | 96.9%
CCCCCCCCCCCCNC(=O)[C@H]1CSC(c2ccc(OC)c(F)c2)N1 (stereo not given in full) | -70.3% (active)
O=C(NCCCl)Nc1nccnc1OCc1ccc(F)cc1 | -18.9% (active)
O=c1[nH]c(Cc2nc3ccccc3s2)nc2cc(Br)ccc12 | 77%
CCCN1CC(c2ccc(OC)c(OC)c2)=C(c2cn(C(=O)OCC)c3ccccc23)C1=O | 33.2%
CCCCNc1ccc2c3c1cccc3c(=O)n1c3ccccc3nc21 | 63.4%
C=C(C)[C@@H]1CC[C@]2(C(=O)O)CC[C@]3(C)[C@H](CC[C@@H]4[C@@]5(C)C/C(=C/c6cccc(I)c6)C(=O)C(C)(C)[C@@H]5CC[C@]43C)[C@@H]12 | 7.47% (active)
NC(N)=N/N=C/c1ccccc1 | 99.5%
